# According to PubChem BioAssay:
# “And” between values parts separate entries of the source, which are not always exact repeats. Equal values may be shown once. Records with an inconclusive call do not appear. The source made the active and inactive calls. Unless noted, cut-off not given; nearly all actives show AC50 up to about 26 µM.
# Legend:
# [1] = viability loss in pontine glioma line – cell-based, JHH-DIPG-1, MIPE4.0, CellTiter-Glo, qHTS, dose response (AID 1347062; cut-off not given, nearly all actives have AC50 up to about 27 µM;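 on AC50: cells exposed to compound for two days before readout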); details: JHH-DIPG-1 viability, CellTiter-Glo ATP luminescence
# [2] = viability loss in pontine glioma line – cell-based, SU-DIPG-XIII, MIPE5.0, CellTiter-Glo, qHTS, dose response (AID 1347064; cut-off not given, nearly all actives have AC50 up to about 23 µM;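 on AC50: cells exposed to compound for 48 hours before the viability read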); details: CellTiter-Glo ATP luminescence
# [3] = viability loss in pontine glioma line – cell-based, SU-DIPG-XXV, MIPE5.0, CellTiter-Glo, qHTS, dose response (AID 1347065); details: CellTiter-Glo ATP luminescence;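 further: cells exposed to compound for 48 hours before ATP readout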
# [4] = JHH-DIPG-1 glioma cell viability, MIPE5.0 library, CellTiter-Glo luminescence, qHTS (AID 1347067); details: JHH-DIPG-1 glioma viability, CellTiter-Glo ATP luminescence;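 further: cells exposed to compound for 48 hours before readout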
# [5] = growth inhibition of DIPG cells – cell-based, MIPE5.0 library, qHTS (AID 1347068; cut-off not given, nearly all actives have IC50 up to about 30 µM;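 on IC50: cells exposed to compound for 48 hours before viability readout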); details: SU-DIPG-XXV viability
# [6] = growth inhibition, single agents and combos, LFS_MB_1R, cell-based, cisplatin or BGB combos, synergistic combos for chromothripsis tumors (AID 1671452; in the data active means inhibition above about 80%;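 further: cells exposed for 96 hours before readout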); details: LFS_MB_1R medulloblastoma cells, stronger effect = higher value
# [7] = growth inhibition, single agents and combos, CRL2098, cell-based, BGB or cisplatin IC20 combos, synergistic combos for chromothripsis tumors (AID 1671454; in the data active means inhibition above about 80%;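 further: cells exposed for 96 h before readout; 0% = vehicle DMSO and 100% = killing by high DMSO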); details: CRL2098 osteosarcoma cells, drug combinations, stronger effect = higher value
# [8] = growth inhibition, single agents and combos, HD-MB03, cell-based, BGB or cisplatin IC20 combos, synergistic combos for chromothripsis tumors (AID 1671455; in the data active means inhibition above about 83%;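 further: 0% = vehicle DMSO and 100% = high DMSO as cytotoxic control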); details: HD-MB03 medulloblastoma cells, stronger effect = higher value
# [9] = growth inhibition, single agents and combos, UWB1.289, cell-based, BGB or cisplatin combos, synergistic combos for chromothripsis tumors (AID 1671456; in the data active means inhibition above about 80%;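 further: cells exposed to compound for four days; 0% = vehicle DMSO and 100% = killing by high DMSO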); details: UWB1.289 ovarian carcinoma cells, stronger effect = higher value
# [10] = growth inhibition, single agents and combos, LFS_MB_2R, cell-based, cisplatin combos, synergistic combos for chromothripsis tumors (AID 1671457; in the data active means inhibition above about 80%;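 further: cells exposed to compound for four days before readout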); details: LFS_MB_2R medulloblastoma cells, stronger effect = higher value
# [11] = UWB1.289_BRCA1 ovarian cancer growth, cell-based, BGB or cisplatin combinations (AID 1671459; in the data active means inhibition above about 80%); details: UWB1.289 BRCA1 ovarian carcinoma, drug combinations, stronger effect = higher value
# [12] = drug combination toxicity in non-malignant astrocytes – cell-based, BGB or cisplatin IC20 combos, cytotoxicity control for chromothriptic childhood tumor combination screen (AID 1671460; in the data active means inhibition above about 80%;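 further: cells exposed to compounds for 96 hours before viability readout; 0% = vehicle and 100% = killing control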); details: Human astrocytes, viability inhibition, drug combinations, at 0.5 µM, stronger effect = higher value
# [13] = BT084 cell growth, single and combined drugs, ICGC_MB145, cisplatin and BGB IC40 combos (AID 1671461; in the data active means inhibition above about 80%;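 further: cells exposed to drugs for 96 hours; 0% = vehicle DMSO and 100% = high DMSO full killing control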); details: BT084 medulloblastoma cells, drug combinations, stronger effect = higher value
# [14] = RCMB18 cell growth, single agent and combined, cisplatin and BGB IC40 combos (AID 1671462; in the data active means inhibition above about 80%;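 further: cells exposed to compound for four days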); details: RCMB18 medulloblastoma cells, stronger effect = higher value
# [15] = CRL1545 cell growth, single agent and combined, cisplatin and BGB IC20 combos (AID 1671464; in the data active means inhibition above about 80%;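 further: cells exposed to compound for 96 hours before readout; 0% = vehicle DMSO and 100% = high DMSO killing control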); details: CRL1545 osteosarcoma cells, stronger effect = higher value
# [16] = galactose survival enhancers in mitochondrial complex I cybrids – cell-based, galactose medium, ATP luminescence, primary screen (AID 1645843;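 active means z-score of at least 1.8 in each of two replicates, scored against plate mean and spread of sample wells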;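 further: positive z means more ATP and so rescue of galactose-driven cybrid death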); details: complex I mutant cybrid cells, 72 h, stronger effect = higher value
# [17] = target: ATP-dependent translocase ABCB1 (Homo sapiens) (UniProt P08183); assay: P-glycoprotein substrate transport blockade – cell-based (AID 377; in the data active means fluorescence slope change above about 50%); details: MDR1-expressing cells, fluorescent substrate accumulation slope; stronger effect = higher value; concentration not given here
# ATP-dependent translocase ABCB1 (Homo sapiens), sequence (P08183 whole entry, looked up): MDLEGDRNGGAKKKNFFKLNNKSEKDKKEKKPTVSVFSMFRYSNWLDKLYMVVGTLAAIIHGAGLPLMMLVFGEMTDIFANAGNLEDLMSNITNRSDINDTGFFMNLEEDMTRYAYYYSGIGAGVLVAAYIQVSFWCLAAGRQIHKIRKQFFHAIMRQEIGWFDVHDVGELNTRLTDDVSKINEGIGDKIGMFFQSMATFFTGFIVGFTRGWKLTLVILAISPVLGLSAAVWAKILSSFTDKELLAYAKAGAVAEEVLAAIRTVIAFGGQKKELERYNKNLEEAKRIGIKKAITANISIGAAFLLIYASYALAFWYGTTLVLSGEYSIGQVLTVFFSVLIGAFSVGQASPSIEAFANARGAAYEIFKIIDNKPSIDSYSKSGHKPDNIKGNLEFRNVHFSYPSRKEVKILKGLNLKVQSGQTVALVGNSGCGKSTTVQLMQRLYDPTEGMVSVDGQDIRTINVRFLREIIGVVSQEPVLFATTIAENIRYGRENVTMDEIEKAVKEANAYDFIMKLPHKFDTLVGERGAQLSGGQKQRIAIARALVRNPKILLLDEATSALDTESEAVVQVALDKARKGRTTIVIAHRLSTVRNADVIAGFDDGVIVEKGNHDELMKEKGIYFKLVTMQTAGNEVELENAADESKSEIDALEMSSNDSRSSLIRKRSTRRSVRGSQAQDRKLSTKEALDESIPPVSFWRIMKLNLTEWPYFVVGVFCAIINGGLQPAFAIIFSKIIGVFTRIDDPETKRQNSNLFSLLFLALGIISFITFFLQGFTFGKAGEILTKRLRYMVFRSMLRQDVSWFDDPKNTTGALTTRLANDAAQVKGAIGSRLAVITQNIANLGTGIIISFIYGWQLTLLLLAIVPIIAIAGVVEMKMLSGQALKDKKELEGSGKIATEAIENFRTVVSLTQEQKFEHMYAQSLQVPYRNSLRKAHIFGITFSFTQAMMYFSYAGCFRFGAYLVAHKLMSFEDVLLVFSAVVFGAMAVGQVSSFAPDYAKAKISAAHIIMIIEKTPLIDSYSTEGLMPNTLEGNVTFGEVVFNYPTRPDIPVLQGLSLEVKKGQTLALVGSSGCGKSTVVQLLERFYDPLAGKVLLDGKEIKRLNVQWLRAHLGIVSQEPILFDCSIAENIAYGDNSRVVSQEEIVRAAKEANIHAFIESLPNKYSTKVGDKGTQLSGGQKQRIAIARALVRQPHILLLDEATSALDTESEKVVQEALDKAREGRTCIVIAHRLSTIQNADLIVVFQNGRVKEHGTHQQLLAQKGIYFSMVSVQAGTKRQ
# [18] = viability loss in pontine glioma line – cell-based, SU-DIPG-IV, MIPE4.0, CellTiter-Glo, qHTS, dose response (AID 1347063; cut-off not given, nearly all actives have AC50 up to about 30 µM;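 further: compound exposure lasted 48 hours before the viability readout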); details: CellTiter-Glo ATP luminescence
# [19] = target: Mitogen-activated protein kinase 7 (Homo sapiens) (UniProt Q13164); assay: Gal4-ERK5 driven luciferase induction – cell-based, HTS, primary screen (AID 1508626;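 active means luciferase signal above three times the same-plate solvent-only control wells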;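 further: luciferase driven by Gal4-ERK5 fusion binding five Gal4 sites before minimal TATA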); details: HeLa Gal4-ERK5 transactivation, 18 h, at 5 µM, stronger effect = higher value
# Mitogen-activated protein kinase 7 (Homo sapiens), sequence (Q13164 whole entry, looked up, the tested form may be a part): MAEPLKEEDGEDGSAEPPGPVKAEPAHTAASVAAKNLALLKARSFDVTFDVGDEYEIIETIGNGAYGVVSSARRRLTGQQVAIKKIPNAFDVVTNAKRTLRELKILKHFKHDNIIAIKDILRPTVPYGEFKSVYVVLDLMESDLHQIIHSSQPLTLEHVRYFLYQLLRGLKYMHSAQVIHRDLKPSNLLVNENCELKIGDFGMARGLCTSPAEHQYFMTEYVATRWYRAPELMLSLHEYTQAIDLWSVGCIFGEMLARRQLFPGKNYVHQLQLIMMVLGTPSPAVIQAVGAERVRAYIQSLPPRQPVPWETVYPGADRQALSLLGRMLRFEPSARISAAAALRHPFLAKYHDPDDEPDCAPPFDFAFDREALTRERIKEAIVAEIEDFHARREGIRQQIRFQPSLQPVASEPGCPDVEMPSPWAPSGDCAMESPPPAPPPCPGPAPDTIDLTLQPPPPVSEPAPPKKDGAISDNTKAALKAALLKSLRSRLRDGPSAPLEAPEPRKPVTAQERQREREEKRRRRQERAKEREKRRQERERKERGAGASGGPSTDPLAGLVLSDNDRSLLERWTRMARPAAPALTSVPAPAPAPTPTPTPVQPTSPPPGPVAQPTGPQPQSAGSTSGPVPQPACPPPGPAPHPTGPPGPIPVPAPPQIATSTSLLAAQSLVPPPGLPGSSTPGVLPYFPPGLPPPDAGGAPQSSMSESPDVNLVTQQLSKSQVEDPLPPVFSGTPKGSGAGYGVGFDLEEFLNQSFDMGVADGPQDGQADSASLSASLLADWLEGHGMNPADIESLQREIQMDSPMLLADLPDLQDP
# [20] = growth inhibition of DIPG cells – cell-based, MIPE4.0 library, CellTiter-Glo luminescence, qHTS (AID 1347066; cut-off not given, nearly all actives have AC50 up to about 30 µM;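 further: cells exposed to compound for 48 hours before readout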); details: SU-DIPG-VI viability, CellTiter-Glo ATP luminescence
# [21] = measured here: combination with BGB IC40, at 0.05 µM
# [22] = measured here: combination with cisplatin, at 0.5 µM
# [23] = measured here: combination with cisplatin, at 5 µM
# [24] = measured here: combination with BGB at IC20, at 0.5 µM
# [25] = measured here: combination with cisplatin at IC20, at 0.5 µM
# [26] = measured here: combo with BGB at IC20, at 0.5 µM
# [27] = measured here: combo with cisplatin at IC20, at 0.5 µM
# [28] = measured here: inhibition with BGB combination, at 0.05 µM
# [29] = measured here: inhibition with cisplatin combination, at 0.05 µM
# [30] = BGB combination, concentration series, at 5 µM
# [31] = cisplatin combination, concentration series, at 5 µM
# [32] = measured here: combo with BGB IC20
# [33] = measured here: combo with cisplatin IC20
# [34] = cisplatin combination, at 0.5 µM
# [35] = measured here: BGB IC40 combination 0.05 uM, at 0.05 µM
# [36] = measured here: BGB IC40 combination, at 0.05 µM
# [37] = measured here: with BGB IC20 combination, at 0.5 µM
# [38] = measured here: with cisplatin IC20 combination, at 0.5 µM
structure (smiles),measurement,setting,value
O=C(CCCCCCC(=O)Nc1ccccc1)NO,AC50,[1],3.72 µM (active)
same,AC50,[2],1.18 µM (active)
same,AC50,[3],833 nM (active)
same,AC50,[4],1.48 µM (active)
same,outcome,[5],inactive
same,inhibition,[6]; at 0.5 µM,17.4% (inactive)
same,inhibition,[6]; [21],-3.43%
same,inhibition,[6]; [22],21.7%
same,inhibition,[6]; [23],83.1%
same,inhibition,[7]; at 0.5 µM,-45.6% (inactive)
same,inhibition,[7]; [24],-78.4%
same,inhibition,[7]; [25],-12.2%
same,inhibition,[8]; at 0.5 µM,22% (inactive)
same,inhibition,[8]; [26],21%
same,inhibition,[8]; [27],48.3%
same,inhibition,[9]; at 0.5 µM,14.7% (inactive)
same,inhibition,[9]; [28],-38.8%
same,inhibition,[9]; [29],-24.2%
same,inhibition,[10]; at 0.5 µM,-2.63% (inactive)
same,inhibition,[10]; [22],3.49%
same,inhibition,[10]; [23],79.7%
same,inhibition,[11]; [30],69.1%
same,inhibition,[11]; at 0.5 µM,9.38% (inactive)
same,inhibition,[11]; [31],84.7%
same,inhibition,[12],-0.71% (inactive)
same,inhibition,[12]; [32],-2.1%
same,inhibition,[12]; [33],-2.33%
same,inhibition,[13]; at 0.5 µM,10.3% (inactive)
same,inhibition,[13]; [34],36%
same,inhibition,"[13]; cisplatin combination, at 5 µM",98.4%
same,inhibition,[13]; [35],-23.4%
same,inhibition,"[13]; single agent, at 5 µM",87.4%
same,inhibition,[14]; at 0.5 µM,14.4% (inactive)
same,inhibition,"[14]; cisplatin combo, at 5 µM",93.4%
same,inhibition,[14]; [36],-14.3%
same,inhibition,[14]; [22],47.6%
same,inhibition,"[14]; single agent, at 5 µM",78.3%
same,inhibition,[15]; at 0.5 µM,74.5% (inactive)
same,inhibition,[15]; [37],65.9%
same,inhibition,[15]; [38],78.3%
same,inhibition,"[15]; single agent, at 0.05 µM",-34.3%
same,inhibition,"[15]; single agent, at 5 µM",88.9%
C#CCN(C)CCCOc1ccc(Cl)cc1Cl,z-score,[16],-0.39 (inactive)
COc1cc2c(c(OC)c1OC)-c1ccc(OC)c(=O)cc1[C@@H](NC(C)=O)CC2,fluorescence slope change,[17],7.7% (inactive)
same,AC50,[1],0.105 µM (active)
same,outcome,[18],inactive
same,AC50,[2],0.0525 µM (active)
same,AC50,[3],41.7 nM (active)
same,AC50,[4],0.0295 µM (active)
same,IC50,[5],0.0468 µM (active)
same,luciferase signal,[19],88 AU (inactive)
same,z-score,[16],-0.69 (inactive)
C[C@H]1[C@H](NC(=O)/C(=N/OC(C)(C)C(=O)O)c2csc(N)n2)C(=O)N1S(=O)(=O)O (stereo in doubt),outcome,[1],inactive
same,outcome,[18],inactive
same,outcome,[20],inactive
Clc1ccc(Cn2c(CN3CCCC3)nc3ccccc32)cc1,fluorescence slope change,[17],82.8% (active)
same,outcome,[4],inactive
same,outcome,[5],inactive
same,luciferase signal,[19],56 AU (inactive)
same,z-score,[16],-1.35 (inactive)
NCCCNCCSP(=O)(O)O,luciferase signal,[19],52 AU (inactive)
same,z-score,[16],0.585 (inactive) and 0.25 (inactive)
NC(N)=NC(N)=NCCc1ccccc1,fluorescence slope change,[17],100% (active)
same,outcome,[1],inactive
same,outcome,[18],inactive
same,outcome,[2],inactive
same,outcome,[3],inactive
same,outcome,[20],inactive
same,outcome,[4],inactive
same,outcome,[5],inactive
same,luciferase signal,[19],40 AU (inactive)
same,z-score,[16],-2.58 (inactive)
CC(=O)NCCCS(=O)(=O)O,outcome,[2],inactive
same,outcome,[3],inactive
same,outcome,[5],inactive
same,luciferase signal,[19],52 AU (inactive)
O=C1Cc2cc(CCN3CCN(c4nsc5ccccc45)CC3)c(Cl)cc2N1,AC50,[18],26.4 µM (active)
same,AC50,[20],23.5 µM (active)
same,z-score,[16],-0.165 (inactive)
O=C(O)[C@H](O)[C@@H](O)[C@H](O[C@@H]1O[C@H](CO)[C@H](O)[C@H](O)[C@H]1O)[C@H](O)CO,outcome,[2],inactive
same,outcome,[3],inactive
same,outcome,[4],inactive
same,outcome,[5],inactive
Nc1cc(C(Cl)=C(Cl)Cl)c(S(N)(=O)=O)cc1S(N)(=O)=O,outcome,[1],inactive
same,outcome,[18],inactive
same,outcome,[2],inactive
same,outcome,[3],inactive
same,outcome,[20],inactive
same,outcome,[4],inactive
same,outcome,[5],inactive
COc1cccc2c1C(=O)c1c(O)c3c(c(O)c1C2=O)C[C@@](O)(C(C)=O)C[C@@H]3O[C@H]1C[C@H](N)[C@H](O)[C@H](C)O1,AC50,[1],0.0332 µM (active)
same,AC50,[18],0.0469 µM (active)
same,AC50,[2],0.742 µM (active)
same,AC50,[3],742 nM (active)
same,AC50,[4],0.742 µM (active)
same,IC50,[5],3.32 µM (active)
same,luciferase signal,[19],300 AU (active)
same,z-score,[16],-2.16 (inactive)
CCN(CC)C(=O)c1ccc(O)c(OC)c1,fluorescence slope change,[17],53.1% (active)
same,luciferase signal,[19],52 AU (inactive)
same,z-score,[16],0.21 (inactive)
COc1cc2ncnc(Nc3ccc(F)c(Cl)c3)c2cc1OCCCN1CCOCC1,AC50,[1],19.1 µM (active)
same,AC50,[18],10.8 µM (active)
same,outcome,[2],inactive
same,outcome,[3],inactive
same,AC50,[20],38.2 µM (active)
same,outcome,[4],inactive
same,outcome,[5],inactive
same,z-score,[16],-0.29 (inactive) and 0.3 (inactive)
N=C(N=C(N)N)N1CCOCC1,fluorescence slope change,[17],25.2% (inactive)
same,outcome,[18],inactive
same,outcome,[20],inactive
same,z-score,[16],0.495 (inactive)
same,inhibition,[6]; at 0.5 µM,-2.71% (inactive)
same,inhibition,[6]; [21],2.02%
same,inhibition,[6]; [22],8.46%
same,inhibition,[6]; [23],-12.4%
same,inhibition,[7]; at 0.5 µM,-24.9% (inactive)
same,inhibition,[7]; [24],-15.5%
same,inhibition,[7]; [25],-34.6%
same,inhibition,[8]; at 0.5 µM,-2.36% (inactive)
same,inhibition,[8]; [26],3.57%
same,inhibition,[8]; [27],-15.2%
same,inhibition,[9]; at 0.5 µM,6.16% (inactive)
same,inhibition,[9]; [28],-1.97%
same,inhibition,[9]; [29],3.05%
same,inhibition,[10]; at 0.5 µM,6.81% (inactive)
same,inhibition,[10]; [22],8.19%
same,inhibition,[10]; [23],-31.5%
same,inhibition,[11]; [30],1.52%
same,inhibition,[11]; at 0.5 µM,3.22% (inactive)
same,inhibition,[11]; [31],4.22%
same,inhibition,[12],2.04% (inactive)
same,inhibition,[12]; [32],7.42%
same,inhibition,[12]; [33],-4.5%
same,inhibition,[13]; at 0.5 µM,3.57% (inactive)
same,inhibition,[13]; [34],-9.16%
same,inhibition,"[13]; cisplatin combination, at 5 µM",7.43%
same,inhibition,[13]; [35],0.739%
same,inhibition,"[13]; single agent, at 5 µM",-12.3%
same,inhibition,[14]; at 0.5 µM,5.29% (inactive)
same,inhibition,"[14]; cisplatin combo, at 5 µM",-26%
same,inhibition,[14]; [36],-14.8%
same,inhibition,[14]; [22],25.2%
same,inhibition,"[14]; single agent, at 5 µM",-13.7%
same,inhibition,[15]; at 0.5 µM,2.6% (inactive)
same,inhibition,[15]; [37],-18.7%
same,inhibition,[15]; [38],11.3%
same,inhibition,"[15]; single agent, at 0.05 µM",0.225%
same,inhibition,"[15]; single agent, at 5 µM",8.11%
O=[N+]([O-])c1ccc(O)c2ncccc12,AC50,[2],3.32 µM (active)
same,AC50,[3],9340 nM (active)
same,AC50,[4],2.95 µM (active)
same,IC50,[5],23.5 µM (active)
CNCCCC1c2ccccc2C=Cc2ccccc21,luciferase signal,[19],40 AU (inactive)
same,z-score,[16],-1.15 (inactive)
CN(N=O)C(=O)N[C@@H]1[C@@H](O)[C@H](O)[C@@H](CO)O[C@@H]1O,outcome,[2],inactive
same,outcome,[3],inactive
same,outcome,[4],inactive
same,outcome,[5],inactive
same,luciferase signal,[19],120 AU (inactive)
